# ELG1 repair inh: inhibitors of ELG1-dependent DNA repair in HEK293T cells. HEK293T ELG1-luciferase reporter, luminescence, 16 h; DNA damage induced by 5-fluorouridine. 2.3% of 330,000 active. Potency, µM (top dose mostly 46.1 µM), usual class: inhibitors. AID 504467; also: nearly all actives have a fitted effect of over 55% in size
#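 HEK293T cells expressing luciferase-tagged ELG1 (2,000/well) received 5-Fluorouridine plus compound or DMSO for 16 hr at 37 °C. Luciferase was read by ONE-Glo luminescence after 30 min at room temperature.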
# MCF10A rereplic: inducers of DNA re-replication in MCF 10A breast cells. MCF 10A DNA re-replication, Hoechst nuclear intensity, 48 h. Potency, µM (top dose mostly 46.1 µM), usual class: activators. 2.9% of 350,000 active; also: nearly all actives have a fitted effect of over 50% in size
# KB-V1 cytotox: kills drug-selected multidrug resistant KB-V1 cells; Potency, µM (titrated, usually from 46.1 µM), most hits filed as cytotoxic; AID 1347076; KB-V1 MDR cells viability, CellTiter-Glo, 72 h; 3.4% of 400,000 active; also: nearly all actives have a fitted effect of over 60% in size
#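 Drug-selected KB-V1 cells, grown in DMEM lacking phenol red with 10% FBS, receive compound titrations; after three days at 37 degrees C, surviving cell ATP is quantified by CellTiter-Glo luminescence and responses normalized and curve-fitted.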
# KB-3-1 cytotox: kills parental KB-3-1 adenocarcinoma cells. KB-3-1 viability, CellTiter-Glo ATP luminescence, 72 h. Potency, µM (titrated, usually from 46.1 µM), hits mostly cytotoxic. 1.4% of 400,000 active. AID 1347075; also: nearly all actives have a fitted effect of over 60% in size
#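 Cells are dispensed, compounds pinned in, plates held at 37 °C for 72 h, then CellTiter-Glo is added and luminescence read after 10 minutes. Cell line: parental KB-3-1 in phenol-red-free DMEM, 10% FBS.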
# SW480 rerep: inducers of DNA re-replication in SW480 colon cancer cells | 1.8% of 340,000 active | SW480 DNA re-replication, Hoechst DNA content imaging, 48 h | Potency, µM (highest dose often 46.1 µM), hits mostly activators | AID 624297; also: nearly all actives have a fitted effect of over 55% in size
#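 250 cells/well; 23 nL cpd via pin tool; 48 hr, 37 C, 5% CO2; Hoechst 40 min; imager read of total nuclear intensity, ex 405/em 500-530 nm.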
# Hits are given with their value; 0 = inactive; ? = inconclusive; - = not tested or not shown; [ ] = another dose, or the depositor's remark. Most compounds without a hit are left out; they make up all but 8.1% or so of the library. Calls follow the shape of the dose curve; as a rule, active = well fitted curve in the direction sought with a large enough effect; inconclusive = small, poorly fitted or top-dose-only effect, or another doubt; inactive = no such curve, though single readings can be large; an effect the other way counts as inactive or inconclusive.
SMILES,ELG1 repair inh,MCF10A rereplic,KB-V1 cytotox,KB-3-1 cytotox,SW480 rerep
COc1ccccc1NS(=O)(=O)c1cc(NC(=O)c2ccccc2C)ccc1N1CCOCC1,-,0,8.2µM,0,0
Cc1ccccc1NC(=O)Nc1nc(CN)cs1,-,-,0,0,-
COc1ccc(C)cc1NC(=O)c1cnc2scc(C)n2c1=O,0,23µM,0,0,?
CSCCOC(=O)C1=C(C)NC(=O)NC1c1ccc2c(c1)OCO2 (stereo not given),0,0,0,0,0
O=C(CN1CCN(S(=O)(=O)c2ccc3c(c2)OCCCO3)CC1)N1CCc2ccccc21,-,-,0,0,-
CCN(CC)S(=O)(=O)c1cccc(C(=O)Nc2cc(C)nn2-c2ccccc2)c1,23µM,0,0,0,0
N=C1/C(=C/c2ccc(-c3cccc(C(=O)O)c3)o2)C(=O)N=C2SC=C(c3ccccc3)N12,?,5.8µM,0,0,0
CN(C)c1ccc(/C=C/c2c([N+](=O)[O-])c(=O)n(C)c(=O)n2C)cc1,0,0,0,0,0
COc1cccc2c1C(=O)c1c(O)c3c(c(O)c1C2=O)CC(O)(C(=O)CO)CC3OC1CC(N(C)C)C(O)C(C)O1 (stereo not given),-,0,13µM,?,0
Cc1ccc(-c2nnn3c2nc(NC(C)C)c2ccccc23)cc1,0,16µM,0,0,?
Cc1ccc2nc3c(cc(C#N)c(=O)n3-c3nnc(SCc4ccccc4)s3)c(=O)n2c1,-,-,0,0,-
Cc1nc(N2CCCCC2)sc1C(=O)c1ccc(SCCO)c([N+](=O)[O-])c1,18.3µM,?,14.6µM,0,0
C=CCNc1nc(-c2cccc(OC)c2O)nc2ccccc12,?,23µM,0,0,0
Nc1c(C(=O)N2CCOCC2)sc2nc3c(cc12)CCCC3,?,0,0,0,0
CC(C)CCOc1ccc(C2=NNC(=O)CC2)cc1,?,0,1.8µM,?,0
O=C(COC(=O)Cc1n[nH]c(=O)c2ccccc12)Nc1c(Br)cc([N+](=O)[O-])cc1Br,-,0,?,0,0
O=Cc1cc2cc3c(cc2nc1Cl)OCCO3,?,0,0,0,0
COc1ccc(-n2c(=O)c3c(c4cc(OC)ccc4n3C)n(Cc3cccc(OC)c3)c2=O)cc1,-,-,0,0,-
O=C(CCCCn1c(=O)c2ccccc2n(Cc2cccc(F)c2)c1=O)NCCc1ccccc1,-,-,0,0,-
COc1cccc(/C=N/n2c(N)c(S(=O)(=O)c3cccs3)c3nc4ccccc4nc32)c1OC,?,3.66µM,?,?,11.6µM
O=C(c1ccco1)N1CCC(c2nc(-c3ccccc3Cl)no2)CC1,0,0,0,0,0
CCC(Cn1nnc2ccccc2c1=O)NC(=O)Nc1ccccc1Cl (stereo not given),-,-,0,0,-
CSc1ncc(C(=O)N2CCN(c3ccc(Cl)cc3)CC2)c(C)n1,-,-,0,0,-
O=C(O)c1ccccc1N=Nc1ccc(O)cc1,-,?,0,0,1.2µM
COc1cc(/C=C/CNC[C@H]2O[C@@H](n3cc(C)c(=O)[nH]c3=O)C[C@@H]2O)ccc1O,-,-,0,0,-
SMILES,ELG1 repair inh,MCF10A rereplic,KB-V1 cytotox,KB-3-1 cytotox,SW480 rerep
O=C1N[C@@H](Cc2c[nH]c3ccccc23)COC(=O)[C@@H](Cc2ccc(F)cc2)CC/C=C/C[C@@H]1CC(=O)N(CCO)Cc1ccccc1,21µM,0,0,0,0
COc1ccc(C(=O)C2CCN(CC(=O)Nc3cc(C)cc(C)c3)CC2)cc1,0,?,?,0,0
CCCCC(=O)NC(c1ccccc1)c1ccc2cccnc2c1O (stereo not given),?,?,13µM,?,0.52µM
COc1ccc(NC(=O)CC2Nc3cccc4cccc(c34)NC2=O)cc1 (stereo not given),23µM,0,0,0,0
S=C(NCCc1ccccc1)Nc1ccc(Br)cc1,?,?,18µM,?,0
CC(=O)N(C(C)=O)c1c(C#N)c(C)n(-c2ccccc2)c1C(=O)c1ccccc1,0,6.51µM,?,0,?
Cc1nc2ccccn2c1C(=O)N/N=C/c1ccccc1,0,0,0,0,0
Cc1ccc(C2(c3noc(CN4CCC(c5ccncc5)CC4)n3)CCCC2)cc1,16µM,0,0,0,0
C[C@H](CO)N1C[C@H](C)[C@@H](CN(C)S(=O)(=O)c2ccc(-c3ccccc3)cc2)OCc2cn(nn2)CCCC1=O,-,-,0,0,-
Cc1ccccc1Cn1c(C)c(C(=O)N(C)Cc2ccc(F)cc2)sc1=O,-,-,16µM,?,-
O=C(Nc1ccc(Cl)cc1)N1CCC(c2nc(-c3cccs3)no2)CC1,?,?,0,0,?
